Among the test systems are NCI-H23 lung; NCI-H226 lung; NCI-H322M lung; HOP-62 NSCLC; NCI-H460 lung; HOP-92 NSCLC; NCI-H522 lung; 786-0 renal; COLO 205 colon; A549/ATCC NSCLC.
What all share (experiment): NCI-60 one-dose screen, 48 h (100 = growth as untreated, 0 = no growth, -100 = all killed)
Common to all, as to conditions: 10 µM unless noted

About 83,000 compounds went through this panel and 20% of them were active in at least one assay; those are over-represented in the sample as a whole.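 Percent growth is the endpoint: 0 to 100 indicates growth inhibition (40 means 60% inhibition), 0 means no net growth, and negative values indicate cell death.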 Unmarked numbers belong to inactive results. Calls of active or inactive are those of the source. The calls were made as follows: active = growth percent below 10; inactive = the rest.

With `CC1(C)N=C(N)N=C(N)N1c1cccc(CN)c1`, the growth in the test with NCI-H23 lung was 93.2%; with NCI-H226 lung it was 92.7%; in the test with NCI-H322M lung, 94.3%; with HOP-62 NSCLC, 92.3%; in the test on NCI-H460 lung, 111%; in the test with HOP-92 NSCLC, 80.5%. In addition, the growth was 80.7% in the test with NCI-H522 lung and 99.1% in the test with 786-0 renal.

As to `COc1cc(-c2cc(-c3ccc(Nc4nc(Nc5ccccc5)nc(Nc5ccc(Cl)cc5)n4)cc3)nc(N)n2)cc(OC)c1OC`, the growth in the test with NCI-H23 lung is 46.9%; in the test with NCI-H226 lung it was 75.6%; in the test on NCI-H322M lung, 81.9%; in the test with HOP-62 NSCLC it was 47.2%; in the test on NCI-H460 lung, 65.8%; with HOP-92 NSCLC, 42.4%. Besides, the values for the growth in the test on NCI-H522 lung, with 786-0 renal and with COLO 205 colon were 66.3%, 44% and 76.6%, respectively.

For the compound `C#C[C@]1(O)CC[C@H]2[C@@H]3CC=C4c5sc(N=C(N)N)nc5CC[C@]4(C)[C@H]3CC[C@@]21C`, the growth with NCI-H23 lung was 28.5%; in the test on NCI-H226 lung it was 35.2%; in the test on NCI-H322M lung, 27.9%; with HOP-62 NSCLC, -37.5% (active); in the test with NCI-H460 lung, -14.5% (active); with HOP-92 NSCLC, 32.7%. Also, the results for the growth in the test with NCI-H522 lung, with A549/ATCC NSCLC and in the test on COLO 205 colon were -24.1% (active), -13.1% (active) and -38.7% (active), respectively.

Take `COc1ccc(OC)c(Nc2nc3nonc3nc2Nc2cccc(Br)c2)c1`: the growth in the test on NCI-H23 lung is 6.27% (active); in the test with NCI-H226 lung, 13.4%; in the test on NCI-H322M lung it was 5.13% (active); in the test on HOP-62 NSCLC, 8.04% (active); with NCI-H460 lung it was 0.718% (active); with HOP-92 NSCLC, -25.5% (active). Also, the growth in the test with NCI-H522 lung is -13% (active); in the test on A549/ATCC NSCLC, 9.15% (active); in the test on 786-0 renal, 22.1%; in the test on COLO 205 colon it was -79.3% (active).

Turning to `O=[N+]([O-])c1ccc(-c2cc3c(Nc4ccc(OCc5cccc(Cl)c5)c(Cl)c4)ncnc3s2)cc1`, the growth is 78.7% with NCI-H23 lung; 92.2% in the test on NCI-H226 lung; 82.4% with NCI-H322M lung; 67.7% in the test on HOP-62 NSCLC; 32% with NCI-H460 lung; 80.3% with HOP-92 NSCLC. Moreover, the growth in the test on NCI-H522 lung was 49.9%; with 786-0 renal, 88.3%.

As to `COc1ccc(/C=C2\C=C(c3ccccc3)N(CCc3ccccc3)C2=O)cc1OC`, the growth in the test on NCI-H23 lung was 68.4%; with NCI-H226 lung, 29.7%; in the test on NCI-H322M lung, 8.42% (active); in the test with HOP-62 NSCLC, -30% (active); with NCI-H460 lung, 20.5%; in the test with HOP-92 NSCLC, -4.05% (active). Besides, the values for the growth in the test on NCI-H522 lung and in the test with 786-0 renal were 42.5% and 8.93% (active), respectively.

Consider `CC(C)c1ccc(NC(=O)Cc2ccc(Nc3ncnc4cc(-c5cnn(CCN(C)C)c5)ccc34)cc2)cc1`, for which the growth is -61.7% [30 µM] (active) in the test on NCI-H23 lung; 50.6% [30 µM] with NCI-H226 lung; -99.7% [30 µM] (active) in the test on NCI-H322M lung; -0.67% [30 µM] (active) in the test with HOP-62 NSCLC; -90.5% [30 µM] (active) in the test with NCI-H460 lung; -45.3% [30 µM] (active) with HOP-92 NSCLC. For the same compound, the growth with NCI-H522 lung is -45.3% [30 µM] (active); in the test with 786-0 renal, -59.1% [30 µM] (active); with COLO 205 colon, -46.7% [30 µM] (active).

Turning to `CC1=NN(c2cccc(Cl)c2)C(=O)/C1=C\c1cn(CC(O)CN2CCCCC2)c2ccccc12` (stereo unspecified), the growth in the test with NCI-H23 lung was 97.8%; in the test with NCI-H226 lung, 96.8%; with NCI-H322M lung, 103%; in the test on HOP-62 NSCLC, 73.6%; with NCI-H460 lung, 44.8%; in the test with HOP-92 NSCLC, 56.3%. Also, the growth in the test with NCI-H522 lung is 71.9%; with A549/ATCC NSCLC, 95.2%; in the test with COLO 205 colon, -58% (active).

On to `COc1ccc(C2CC(c3ccccc3)=NN2c2nc(C)c(C(C)=O)s2)cc1` (stereo unspecified), for which the growth with NCI-H23 lung is 99.3%; with NCI-H226 lung it was 101%; in the test on NCI-H322M lung it was 98.6%; in the test with HOP-62 NSCLC, 101%; in the test on NCI-H460 lung, 106%; in the test on HOP-92 NSCLC, 95.4%. For the same compound, the growth with NCI-H522 lung was 88.3%; in the test with 786-0 renal, 101%.

Take `CNCCNc1nc2ccccc2c2c(=O)c3cc(F)ccc3oc12`: the growth with NCI-H23 lung is 64.8%; with NCI-H226 lung, 68%; in the test on NCI-H322M lung, 43.8%; in the test on HOP-62 NSCLC, 44.2%; in the test with NCI-H460 lung, 55.8%; with HOP-92 NSCLC, 33.3%. Also, the growth with NCI-H522 lung is 58%; with 786-0 renal it was 53.1%.

With `COc1ccc(C(=O)/C=C/C23c4ccccc4C(c4ccccc42)C2C(=O)NC(=O)C23)cc1` (stereo unspecified), the growth in the test with NCI-H23 lung is 88.1%; with NCI-H226 lung, 99.7%; in the test with NCI-H322M lung it was 92.4%; in the test on HOP-62 NSCLC it was 96.4%; in the test on NCI-H460 lung it was 96.2%; with HOP-92 NSCLC, 103%. For the same compound, the growth in the test on NCI-H522 lung is 87%; in the test on 786-0 renal, 103%.

In the case of `COc1ccccc1NC(=O)Nc1ccc(-c2nc3ccccc3o2)cc1`, the growth in the test on NCI-H23 lung was 99.4%; in the test with NCI-H226 lung, 99%; in the test on NCI-H322M lung it was 88.7%; in the test on HOP-62 NSCLC, 95.8%; in the test with NCI-H460 lung, 101%; in the test with HOP-92 NSCLC, 111%. The growth with NCI-H522 lung is 112%; in the test on 786-0 renal, 89.2%.

For `COc1ccc(NC(=O)C(=O)c2c[nH]c3ccc(F)cc23)cc1`, the growth with NCI-H23 lung is 97.8%; in the test with NCI-H226 lung, 101%; with NCI-H322M lung, 73%; in the test on HOP-62 NSCLC, 103%; with NCI-H460 lung, 90.7%; in the test with HOP-92 NSCLC, 99.2%. Also, the growth in the test with NCI-H522 lung was 85.1%; with A549/ATCC NSCLC, 78.7%; in the test with 786-0 renal it was 56.1%; in the test with COLO 205 colon it was 104%.

As for `Cc1csc(NC(=O)c2sc3nc(-c4cccs4)ccc3c2N)n1`, the growth with NCI-H23 lung was 94.2%; in the test on NCI-H226 lung it was 96.9%; in the test with NCI-H322M lung it was 102%; in the test with HOP-62 NSCLC, 90.4%; with NCI-H460 lung it was 99.3%; in the test on HOP-92 NSCLC, 84.7%. The growth is 82.3% in the test on NCI-H522 lung, 94.7% with A549/ATCC NSCLC and 103% in the test on COLO 205 colon.
